Compound activity as filed in PubChem.
Most compounds without a hit are left out; they make up all but 11% or so of the library.
HEK cytotox: HEK 293 cell cytotoxicity | HEK 293 viability, ATP luminescence (CellTiter-Glo), 48-72 h | Potency, µM (doses to about 115 µM), hits mostly inhibitors | 94,000 tested, 6.6% active | AID 1345083; active = well fitted curve in the direction sought with a large enough effect; inconclusive = small, poorly fitted or top-dose-only effect, or another doubt; inactive = no such curve, though single readings can be large; an effect the other way counts as inactive or inconclusive; note: nearly all actives have a fitted effect of over 60% in size
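Cytotoxicity was scored by loss of ATP-coupled luminescence (CellTiter-Glo) in HEK 293 cells. Compound treatment ran 48 or 72 hr at 37 degree Celsius, 5% CO2, 95% humidity.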
NIH3T3 tox: kills NIH 3T3 cells | 94,000 tested, 4.3% active | NIH 3T3 viability, CellTiter-Glo ATP luminescence, 48-72 h | Potency, µM (series often up to 96.7 µM), hits mostly inhibitors; active = well fitted curve in the direction sought with a large enough effect; inconclusive = small, poorly fitted or top-dose-only effect, or another doubt; inactive = no such curve, though single readings can be large; an effect the other way counts as inactive or inconclusive; note: nearly all actives have a fitted effect of over 55% in size
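NIH 3T3 cells at 400 cells/well received 23 nL of compound by pintool and were incubated 48 or 72 h at 37 °C. Viability was read as ATP-coupled CellTiter-Glo luminescence.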
Luciferase inh: Photinus pyralis luciferase inhibition; P08659; purified P. pyralis luciferase, luminescence, biochemical; Potency, µM (titrated, usually from 115 µM), most hits filed as inhibitors; 76,000 tested, 2.5% active; AID 1347043; active = well fitted curve in the direction sought with a large enough effect; inconclusive = small, poorly fitted or top-dose-only effect, or another doubt; inactive = no such curve, though single readings can be large; an effect the other way counts as inactive or inconclusive; note: nearly all actives have a fitted effect of over 65% in size
Target sequence (P08659 whole entry, looked up): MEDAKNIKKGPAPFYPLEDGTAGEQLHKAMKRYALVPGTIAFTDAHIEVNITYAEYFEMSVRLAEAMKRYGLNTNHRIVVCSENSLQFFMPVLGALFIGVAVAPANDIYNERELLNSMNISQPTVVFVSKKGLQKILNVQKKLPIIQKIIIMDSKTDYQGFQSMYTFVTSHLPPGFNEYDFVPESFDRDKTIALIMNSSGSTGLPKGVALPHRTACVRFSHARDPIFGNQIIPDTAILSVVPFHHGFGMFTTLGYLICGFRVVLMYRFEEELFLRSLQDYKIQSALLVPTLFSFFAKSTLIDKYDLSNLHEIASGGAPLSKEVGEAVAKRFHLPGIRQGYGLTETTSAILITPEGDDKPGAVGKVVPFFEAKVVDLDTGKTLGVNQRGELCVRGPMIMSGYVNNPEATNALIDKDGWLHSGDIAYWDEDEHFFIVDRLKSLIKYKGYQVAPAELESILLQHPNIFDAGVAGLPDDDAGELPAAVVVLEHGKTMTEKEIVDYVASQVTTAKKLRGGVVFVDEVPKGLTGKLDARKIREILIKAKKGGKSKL
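Luminescence read by CCD imager after adding enzyme (10nM final) to wells holding compound, titrated in qHTS. Substrates 10uM each D-luciferin and ATP; buffer 50mM Tris acetate pH 7.5, 10mM Mg acetate, Tween-20, BSA.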
NPR1 antag: antagonists of human natriuretic peptide receptor Npr1 | HEK293 hNpr1 GloSensor cGMP, ANP-stimulated luminescence | 76,000 tested, 1.6% active | Potency, µM (titrated, usually from 46.3 µM), actives largely listed as inhibitors | AID 1347048 | P16066; note: nearly all actives have a fitted effect of over 60% in size
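Compound pre-incubated 30 min at room temperature on GloSensor-loaded HEK293 cells stably carrying hNpr1 and the pGS-40F cGMP biosensor. Stimulation uses hNppA at 0.1 nM final; luminescence is taken at baseline and 20 min post-agonist.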
NPR1 antag cnf: hNpr1 antagonism, confirmation assay; shares compounds with NPR1 antag; HEK293 hNpr1 cGMP GloSensor luminescence, ANP-stimulated; Potency, µM (titrated, usually from 57.6 µM), usual class: inhibitors; 1,400 tested, 76% active; AID 1347044; note: nearly all actives have a fitted effect of over 70% in size
NPR2 antag: antagonizes human Npr2, subtype selectivity check; 1,400 tested, 67% active; shares compounds with NPR1 antag; HEK293 hNpr2 GloSensor cGMP luminescence, CNP-stimulated; AID 1347046; Potency, µM (highest dose often 57.6 µM), hits mostly inhibitors; note: nearly all actives have a fitted effect of over 70% in size
FLuc counter: counter-screen for Npr1 antagonists: firefly luciferase inhibitors; shares compounds with NPR1 antag; purified FLuc enzyme, luminescence, Km substrate; Potency, µM (series often up to 57.6 µM), hits mostly inhibitors; 1,400 tested, 0.7% active; active = well fitted curve in the direction sought with a large enough effect; inconclusive = small, poorly fitted or top-dose-only effect, or another doubt; inactive = no such curve, though single readings can be large; an effect the other way counts as inactive or inconclusive
GloSensor ctrl: counter-screen for Npr1 antagonists: GloSensor control cell line | shares compounds with NPR1 antag | HEK293 GloSensor cGMP, SNP-stimulated, luminescence | Potency, µM (highest dose often 57.6 µM), most hits filed as inhibitors | 1,400 tested, 69% active | AID 1347051; note: nearly all actives have a fitted effect of over 70% in size
Large screens that a line does not name were inactive (follow-up assays come after a bar, where shown). Unless noted, calls come from the whole dose curve.

Cc1cc(C)cc(C(=O)N2CCC(CC(=O)NCc3ccccc3)C2)c1 (centres undefined)	none
CCCNC(=O)c1ccc2c(c1)CC(=O)N2Cc1cccc(F)c1	NIH3T3 tox inconclusive, Luciferase inh inconclusive
CC(C)CNc1ccc2c(n1)C(C)(C(=O)N1CCOCC1)CN(Cc1ccccc1)C2 (centres undefined)	HEK cytotox inconclusive, NIH3T3 tox inconclusive
NS(=O)(=O)c1ccc(CCNC(=O)c2cc3n(n2)CC(c2ccc(Cl)cc2)OC3)cc1 (centres undefined)	HEK cytotox 45µM, NIH3T3 tox inconclusive, NPR1 antag 14µM | NPR1 antag cnf 24µM | NPR2 antag inconclusive | FLuc counter inactive | GloSensor ctrl 24µM
O=C(c1ccnc2ccccc12)N1CCC2(CC1)Nc1ccccc1NC2=O	HEK cytotox inconclusive, NPR1 antag inconclusive | NPR1 antag cnf 22µM | NPR2 antag inconclusive | FLuc counter inactive | GloSensor ctrl 27µM
N#Cc1cccc(CN2CCOC[C@H]2c2ncc(-c3ccc(Cl)s3)[nH]2)c1	HEK cytotox inconclusive, NIH3T3 tox inconclusive, NPR1 antag 28.2µM | NPR1 antag cnf 39.6µM | NPR2 antag inconclusive | FLuc counter inactive | GloSensor ctrl inconclusive
Cc1ccc(CN2CCN(C(=O)c3ccc4c(c3)C(O)CCCCCN4C)CC2)cc1 (centres undefined)	HEK cytotox 40µM, NIH3T3 tox inconclusive, NPR1 antag 11µM | NPR1 antag cnf 22µM | NPR2 antag 19µM | FLuc counter inactive | GloSensor ctrl 17µM
O=C(c1ccccc1F)N1CCCC1C(=O)N1CCCC1c1nc2ccncc2[nH]1 (centres undefined)	none (no result: Luciferase inh, NPR1 antag)
O=C(c1csc(N2CCN(c3ccccc3)CC2)n1)N1CCCCCC1	HEK cytotox inconclusive, NIH3T3 tox inconclusive, NPR1 antag 10µM | NPR1 antag cnf 21.7µM | NPR2 antag 21.7µM | FLuc counter inactive | GloSensor ctrl 19.3µM
CC1=NS(=O)(=O)N(C)C=C1C(=O)OCc1nc(-c2ccc(C(F)(F)F)cc2)no1	HEK cytotox 40µM, NIH3T3 tox inconclusive, NPR1 antag 10µM | NPR1 antag cnf 9.7µM | NPR2 antag 11µM | FLuc counter inactive | GloSensor ctrl 9.7µM
O=C(Nc1ccc(Oc2ccccc2)cc1)c1cc2n(n1)CC(c1ccc(Cl)cc1)OC2 (centres undefined)	HEK cytotox inconclusive, NPR1 antag 3.5µM | NPR1 antag cnf 3.9µM | NPR2 antag 4.8µM | FLuc counter inactive | GloSensor ctrl 3.9µM
COc1ccccc1NC(=O)Cn1c(N2CCc3ccccc3C2)nc(C)cc1=O	HEK cytotox inconclusive, NIH3T3 tox inconclusive | NPR1 antag cnf inactive | NPR2 antag inactive | FLuc counter inactive | GloSensor ctrl inactive
O=C(COc1ccccc1)N1CCN(C(=O)c2nnn3c2COC(c2ccc(Cl)cc2)C3)CC1 (centres undefined)	HEK cytotox 25µM, NIH3T3 tox inconclusive, NPR1 antag 11µM | NPR1 antag cnf 22µM | NPR2 antag 22µM | FLuc counter inactive | GloSensor ctrl 19µM
Cc1noc(C2CC3(CCN(C(=O)CCc4c[nH]c5ccccc45)CC3)CN2C)n1 (centres undefined)	none
CN(C)c1ccc(C(=O)NC2CCN(c3cc(-c4ccc(Cl)cc4)[nH]n3)C2)cc1 (centres undefined)	HEK cytotox inconclusive, NIH3T3 tox inconclusive
O=C(c1ccncc1)N1C2CCC1CN(c1ccc(C(F)(F)F)cc1)C2	HEK cytotox inconclusive, NIH3T3 tox inconclusive (no result: Luciferase inh, NPR1 antag) | NPR1 antag cnf 24µM | NPR2 antag 22µM | FLuc counter inactive | GloSensor ctrl 22µM
O=C(CCC1CCCC1)N1CC(c2nnc(-c3ccncc3)o2)C2(CCOCC2)C1 (centres undefined)	HEK cytotox inconclusive
